The panel holds about 83,000 compounds, 20% with a hit somewhere; the sample as a whole holds those more often.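 The endpoint reported here, percent growth, reads 100 for growth as untreated, 0 for no net growth and -100 for all cells dead.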 Activity calls are given as the source filed them. How the source made its calls: active means growth percent below 10; inactive means the rest.
Tested on: MDA-MB-468 breast
Test: NCI-60 one-dose screen, 48 h (100 = growth as untreated, 0 = no growth, -100 = all killed)
Conditions: 10 µM unless noted

How did the growth turn out when `O=[N+]([O-])c1ccccc1Sc1ccccc1[N+](=O)[O-]` was run?
Its growth is 92.1% (inactive).

Which growth does the source give for `COc1ccc(NC(=O)c2sc3nc(C)c(C(=O)CCc4cccc(OC)c4)cc3c2N)cc1` here?
Its growth is 29.6% (inactive).

Which growth does the source give for `COc1cc2c(=O)n(CCCN(C)C)c3c4cc[nH]c4ncc3c2cc1OC` here?
The growth was 81.5% (inactive).

For `N#C/C(=C1C=C/C(=N\O)C(Cl)=C\1)c1ccccc1`, which growth is on record?
The growth was 41.2% (inactive).

With `Cn1cc(-c2nc(-c3c[nH]c4ccncc34)cs2)c2cc(F)ccc21` as the compound, how does the growth read?
The growth was -72.8% (active).

`O=C(CCCCC(=O)Oc1c(Cl)cc(Cl)cc1[N+](=O)[O-])Oc1c(Cl)cc(Cl)cc1[N+](=O)[O-]` was tested. Which growth did it give?
The growth was 113% (inactive).

How did the growth turn out when `C(=C1c2ccccc2-c2ccccc21)c1ccccn1` was run?
Its growth is 22.4% (inactive).

— PubChem BioAssay (NCI)
